# S-ASM inh: Inhibitors of Secretory Acid Sphingomyelinase (S-ASM): qHTS; placental ASM, HMU-PC fluorogenic substrate, 60 min; Sphingomyelin phosphodiesterase (Homo sapiens), P17405; Potency, µM (highest dose often 57.5 µM), inactives show at the highest dose activity change, negative = inhibition, usual class: inhibitors; hit rate 0.006% among 340,000; also: potency is read from the fitted curve at half-maximal effect
# Target sequence (P17405 47-631 limits assumed): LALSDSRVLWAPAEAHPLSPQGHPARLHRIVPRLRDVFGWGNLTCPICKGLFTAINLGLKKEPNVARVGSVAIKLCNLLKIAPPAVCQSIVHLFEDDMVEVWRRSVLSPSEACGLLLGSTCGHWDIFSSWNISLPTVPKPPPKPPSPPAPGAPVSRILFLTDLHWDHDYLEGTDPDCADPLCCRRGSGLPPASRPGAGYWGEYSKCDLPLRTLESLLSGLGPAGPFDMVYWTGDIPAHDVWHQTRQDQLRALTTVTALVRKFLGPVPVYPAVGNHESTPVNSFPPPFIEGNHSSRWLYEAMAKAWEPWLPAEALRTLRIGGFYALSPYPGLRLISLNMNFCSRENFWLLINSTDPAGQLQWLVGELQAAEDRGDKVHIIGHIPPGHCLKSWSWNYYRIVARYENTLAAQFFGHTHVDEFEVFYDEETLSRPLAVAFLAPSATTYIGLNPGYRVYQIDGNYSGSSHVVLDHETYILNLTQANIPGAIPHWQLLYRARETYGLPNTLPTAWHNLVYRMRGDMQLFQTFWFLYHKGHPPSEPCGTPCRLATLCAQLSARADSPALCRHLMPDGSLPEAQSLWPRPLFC
#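 Steps: dispense placental human ASM, pin compound, wait 10 min at room temperature, add HMU-PC0 substrate at 9 uM final, incubate 60 min at 37 °C, add stop solution raising pH to 10, read fluorescence.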
# gsp agonist: qHTS for Agonist of gsp, the Etiologic Mutation Responsible for Fibrous Dysplasia/McCune-Albright Syndrome: qHTS; hit rate 0.13% among 340,000; AID 624287, 2012; gsp mutant cells, cAMP HTRF, 30 min; Potency, µM (series often up to 76.9 µM), for inactives: top-dose activation (cAMP increase), hits mostly activators; active = well fitted activation curve with a large enough effect; inconclusive = small, poorly fitted or top-dose-only effect, or another doubt; inactive = no such curve, though single readings can be large or run the other way; cell line not stated here;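 also: phosphodiesterase inhibitor Ro 20-1724 added with compounds to block cAMP breakdown; potency is read from the fitted curve at half-maximal effect; nearly all actives have a fitted effect of over 60% in size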
#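 Cells in DMEM/10% FBS with G418 were pretreated with compounds in DMSO plus […] (300 uM stock) for 30 min at 37C. cAMP was measured by HTRF (cAMP-d2 plus anti-cAMP antibody-K) after 30 min at room temperature.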
# Integrin act MD: qHTS for Activators of Integrin-Mediated Alleviation for Muscular Dystrophy | alpha7betagal myoblasts, beta-gal FDG fluorescence, 48 h | hit rate 0.064% among 350,000 | Potency, µM (highest dose often 38.3 µM), for the others: at the highest dose activation, most hits filed as activators;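 also: potency is read from the fitted curve at half-maximal effect; 100% = response of the positive control SU9516; nearly all actives have a fitted effect of over 60% in size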
#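 Alpha7betagal+/- myoblasts (passage 13) were plated 16-24 hr, then exposed to compounds (1:260 dilution of DMSO stock) for 48 hours at 37C. After MPER lysis, β-galactosidase reporter activity was read as FDG fluorescence (ex 480/em 540) after 30 minutes.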
# RXFP1 ag: qHTS Assay for Agonists of the Relaxin Receptor RXFP1 | hit rate 0.3% among 370,000 | HEK293T-RXFP1 cAMP TR-FRET, 30 min; response scale: percent of porcine relaxin response, buffer zero | Potency, µM (titrated, usually from 57.5 µM), without a hit: at the top dose activation, most hits filed as activators; also: potency is read from the fitted curve at half-maximal effect; % is scaled to controls: 0 for no effect and ±100 for the full control effect; nearly all actives have a fitted effect of over 60% in size
#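 Agonist response is measured as cAMP accumulation in an RXFP1-transfected HEK293T line under PDE4 inhibition. Values are scaled between buffer-only and 29 nM porcine relaxin, and EC50s come from standard Hill equation fits.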
# gsp antagonist: qHTS for Antagonists of gsp, the Etiologic Mutation Responsible for Fibrous Dysplasia/McCune-Albright Syndrome: qHTS; Potency, µM (highest dose often 76.9 µM), for inactives: at the top dose activity change, negative = inhibition, hits mostly inhibitors; hit rate 0.4% among 340,000; AID 624288, 2012; gsp-mutant cells, cAMP HTRF, 30 min; calls by dose curve; cell line not stated here;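 also: intracellular cAMP measured with PDE inhibitor Ro 20-1724 present during compound exposure; potency is read from the fitted curve at half-maximal effect; % is scaled to controls: 0 for no effect and ±100 for the full control effect; nearly all actives have a fitted effect of over 65% in size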
#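 Cells, 2000/well, grown 16–24 h in DMEM 10% FBS with 0.5 mg/ml G418, then compounds plus […] (300 uM addition stock), 30 min at 37C. cAMP read by HTRF (cAMP-d2 and anti-cAMP antibody-K in lysis buffer) after 30 min RT.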
# RXFP1 antagonist: qHTS Assay for Antagonists of the Relaxin Receptor RXFP1; HEK293-RXFP1, relaxin-stimulated cAMP HTRF, 30 min; active compounds read low; hit rate 0.59% among 350,000; activity change, negative = inhibition, % at 57.5 µM; AID 1259400, 2018;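 active = activity change of -60% or lower, but not beyond a set lower limit; inconclusive = change between -60% and -40%, or beyond the set limit; inactive = change above -40%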; also: % is scaled to controls: 0 for no effect and ±100 for the full control effect
# The depositor's hits bear a star; ? = inconclusive; . = no result given; [ ] = another dose, or the depositor's remark. The list is not random: actives were taken first. Their share in the collection is about 1.1%. Unless noted, calls follow the shape of the dose curve; as a rule, active = well fitted curve in the direction sought with a large enough effect; inconclusive = small, poorly fitted or top-dose-only effect, or another doubt; inactive = no such curve, though single readings can be large; an effect the other way counts as inactive or inconclusive.
SMILES,S-ASM inh,gsp agonist,Integrin act MD,RXFP1 ag,gsp antagonist,RXFP1 antagonist
CCN(CC)c1ccc(Nc2nc(N3CCOCC3)c3ccccc3n2)cc1,-4.9%,-18.9%,-50.1%,2.2%,50.1µM*,-9.5
CC(C)CCNC(=O)c1ccc2c(c1)ncn2C1CCCC1,6.8%,-2.4%[15.4 µM],32.9%,5.3%,7.94µM*,-7.8
Cc1cc(C)cc(NC(=O)CN2CCc3cc4c(cc3C2C)OCCCO4)c1 (centres undefined),-1.1%,-0.2%,-2.4%,0.7%,-13.3%,-62.2*
CNC(=O)c1cnn(-c2nc(N)c3ncn([C@@H]4O[C@H](CO)[C@@H](O)[C@H]4O)c3n2)c1,.,.,.,.,.,7.5
Cc1ccc2nc(-c3ccccc3)nn2c1,4.6%,27.5%,-12.5%,.,-3.8%,-4.7
Cc1ccc2c(c1)-c1c(c(C(=O)NCCc3ccccc3)nn1C)CS2,.,.,.,-5.6%,.,-5.2
O=C(CSC1=NCCS1)Nc1ccc(F)cc1,-0.7%,1.1%,?,-0.1%,8.91µM*,13.9
CCc1ccc(CN(Cc2ccco2)C(=O)COc2ccc(Cl)cc2C)cc1,.,.,.,0.1%,.,-68.8*
CCCc1cc(C(=O)Nc2ccc(C(=O)c3ccccc3)cc2)n(C)n1,-3.1%,4.4%,-16.8%,0.0%,?,-18.1
COc1cccc(NC(=O)Nc2nc(SC)ns2)c1,-2.0%,-38.8%,12.8%,1.9%,-24.1%,-2.5
CN(C)CCC1(C2=CCCC2)CC/C(=C/c2ccc(Cl)cc2)C1=O (centres undefined),-6.3%,?,-57.3%,.,?,-73.2*
CC(=O)Nc1ccc(NC(=O)c2cc(=O)c3cc(C)cc(C)c3o2)cc1,-2.7%,-10.8%,11.2µM*,1.6%,14.6%,12.5
CCCCCOC(=O)C1=C(C)N(C)C(=O)NC1c1cc(Br)c(O)c(OC)c1 (centres undefined),-4.2%,3.8%,-0.8%,0.9%,7.08µM*,-0.5
Cc1ccc2[nH]nc(C(=O)N3CCCC(C(=O)c4ccc(Cl)cc4)C3)c2c1 (centres undefined),-4.8%,-13.3%[15.4 µM],3.4%,-0.3%,14.1µM*,-19.2
Cc1cc(N2C(=O)C(O)=C(C(=O)c3cc4ccccc4o3)C2c2cccc(Br)c2)no1 (centres undefined),22.9%,6.31µM*,7.3%,15.8µM*,2.3%,9.6
COc1ccc(-n2c(=S)[nH]c3cc(C(=O)NCCCN4CCOCC4)ccc3c2=O)c(OC)c1,-0.2%,12.8%[15.4 µM],11.2%,-0.4%,12.6%,-15.8
CCC(C(=O)NC(=O)NC(C)=O)c1ccccc1 (centres undefined),.,.,.,.,.,-4.2
C=CCn1c(SCC(N)=O)nnc1-c1cccc(Br)c1,1.5%,-30.1%,2.6%,0.5%,-0.7%,-0.4
Cc1nn(CC(=O)NCc2ccco2)c(=O)c2cc3ccccc3n12,.,.,.,13.3%,.,.
Cc1nc(=S)c2ccccc2[nH]1,1.0%,?,-5.6%,4.6%,8.0%,2.1
C=CCNC(=S)Nc1sc2c(c1C(=O)OCC)CCN(C(=O)OCC)C2,?,15.6%,-9.7%,11.2%,-2.1%,-80.3*
CCc1nnc(SCC(=O)Nc2ccccc2)n1CC1CCCO1 (centres undefined),7.0%,-48.5%,-4.9%,-0.4%,11.8%,-1.9
COCCNC(=O)CN(Cc1ccc(OC)cc1)C(=O)CCC(=O)Nc1nccs1,3.9%,-56.5%,?,2.9%,5.7%,6.2
CCCCN(CCCC)CCNC(=O)c1cn(C)c2ccc(S(=O)(=O)N(C)C3CCCCC3)cc2c1=O,13.1%,-9.7%,10µM*,-1.3%,-0.3%,-5.2
O=C(CN1C(=O)C2CCCCC2C1=O)Nc1nc(-c2ccc(F)cc2)cs1 (centres undefined),-2.1%,?,22.1%,1.9%,-30.7%,?

# Screens: PubChem BioAssay, National Center for Advancing Translational Sciences (NCATS)
